Screening results deposited in PubChem BioAssay by National Center for Advancing Translational Sciences (NCATS).
RORg inh: qHTS for inhibitors of ROR gamma transcriptional activity. Nuclear receptor ROR-gamma (Mus musculus), P51450. Drosophila S2 Gal4-RORgamma UAS-luciferase reporter, 20 h. Potency, µM (top dose mostly 53.6 µM), for the others: at the top dose activity change, negative = inhibition, hits mostly inhibitors. 310,000 tested, 5.4% active. AID 2551, 2010; further: nearly all actives have a fitted effect of over 60% in size
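ROR gamma transcriptional activity was tracked as Gal4-UAS luciferase output in stably transfected Drosophila Schneider cells, with compound added 1 hr before 700 uM copper sulfate induction and a 20 hr ambient-temperature incubation.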
Gal4-VP16 FLuc: VP16 counterscreen qHTS for inhibitors of ROR gamma transcriptional activity. AID 2546, 2010. Potency, µM (series often up to 53.6 µM), without a hit: top-dose activity, negative = inhibition, usual class: inhibitors. 310,000 tested, 3.5% active. Drosophila S2 Gal4-VP16 UAS-luciferase, luminescence, 20 h;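 further: Gal4-VP16 expression switched on by copper sulfate through the metallothionein promoter; nearly all actives have a fitted effect of over 50% in size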
PLK1 PBD inh: qHTS for Inhibitors of PLK1-PDB (polo-like kinase 1 - polo-box domain): Primary Screen; AID 720504, 2013; Plk1 PBD binding of FITC phosphopeptide, fluorescence polarization; 360,000 tested, 2.8% active; Potency, µM, for the others: max response, negative = inhibition, actives largely listed as inhibitors; Serine/threonine-protein kinase PLK1 (Homo sapiens), P53350; further: series mostly up to about 57 µM; nearly all actives have a fitted effect of over 65% in size
Target sequence (P53350 whole entry, looked up, the tested form may be a part): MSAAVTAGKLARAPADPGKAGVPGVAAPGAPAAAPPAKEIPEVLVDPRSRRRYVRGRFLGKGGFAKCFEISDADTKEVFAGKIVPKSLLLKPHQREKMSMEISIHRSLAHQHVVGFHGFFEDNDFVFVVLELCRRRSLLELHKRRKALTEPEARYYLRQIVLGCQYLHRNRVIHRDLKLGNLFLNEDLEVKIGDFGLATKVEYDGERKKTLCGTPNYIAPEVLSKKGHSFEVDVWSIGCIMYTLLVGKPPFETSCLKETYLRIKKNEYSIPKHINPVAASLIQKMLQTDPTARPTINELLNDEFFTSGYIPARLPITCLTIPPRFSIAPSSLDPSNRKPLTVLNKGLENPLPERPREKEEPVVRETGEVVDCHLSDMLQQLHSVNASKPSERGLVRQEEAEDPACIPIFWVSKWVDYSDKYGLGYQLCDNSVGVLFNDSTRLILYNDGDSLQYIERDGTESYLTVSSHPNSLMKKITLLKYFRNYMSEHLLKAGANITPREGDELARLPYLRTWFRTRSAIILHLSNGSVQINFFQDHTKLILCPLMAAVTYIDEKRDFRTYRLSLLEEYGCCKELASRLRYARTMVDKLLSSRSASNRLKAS
Sfp PPTase inh: qHTS Assay for Inhibitors of Bacillus subtilis Sfp phosphopantetheinyl transferase (PPTase); 310,000 tested, 3.5% active; 4'-phosphopantetheinyl transferase ffp (Bacillus subtilis), Q9F4F7; Potency, µM, inactives show largest response in the series, negative = inhibition, hits mostly inhibitors; Biochemical Sfp PPTase activity, qHTS;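 further: the enzyme is Sfp with the accession as filed and its product quenches rhodamine fluorescence; 0% = enzyme reaction without inhibitor and -100% = no enzyme wells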
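With Hepes-Na pH 7.6 buffer containing 10 mM MgCl2, Sfp (15 nM) modified BHQ-2-YbbR (12.5 uM) using rhodamine-CoA (5 uM). Two reads 30 minutes apart at 525/598 nm yielded each well's rate.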
ALDH1A1 block: qHTS Assay for Inhibitors of Aldehyde Dehydrogenase 1 (ALDH1A1). AID 1030, 2008. 220,000 tested, 7.3% active. Aldehyde dehydrogenase 1A1 (Homo sapiens), P00352. Potency, µM (doses to about 75.3 µM), inactives show at the highest dose activity, negative = inhibition, usual class: inhibitors. Purified ALDH1A1, NADH fluorescence, propionaldehyde substrate; active means well fitted inhibition curve with a large enough effect, not every such curve was filed as active; inconclusive means small, poorly fitted or top-dose-only effect, or another doubt; inactive means no such curve, though single readings can be large or run the other way;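 further: plate controls were no enzyme wells and a reference inhibitor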
Starred values were filed as active, the others as inactive; ? = inconclusive; nt = not tested or not shown; ! = not confirmed by another sample; [ ] = another dose, or the depositor's remark. In the library only some 12% were active in any assay of this set; here they are far more common. Unless noted, the call rests on the fitted dose curve; in most records, active means well fitted curve in the direction sought with a large enough effect; inconclusive means small, poorly fitted or top-dose-only effect, or another doubt; inactive means no such curve, though single readings can be large; an effect the other way counts as inactive or inconclusive. Unless noted, on the % scale 0 is the no-effect control and ±100 the full control effect; potency means the concentration at half of the fitted maximal effect.

SMILES | RORg inh | Gal4-VP16 FLuc | PLK1 PBD inh | Sfp PPTase inh | ALDH1A1 block
CCCCOc1ccc(S(=O)(=O)NC(=O)C2(C)CCN2C(=O)Cc2cccs2)cc1 (stereo not drawn) | nt | nt | 2% | nt | nt
CCOC(=O)C1(C)CCCN1C(=O)c1ccc(F)c(Cl)c1 (stereo not drawn) | nt | nt | -1% | nt | nt
CCOC(=O)C1CCN(S(=O)(=O)c2cccc(-c3cn4cc(C)ccc4n3)c2)CC1 | -19% | 18µM* | -5% | 18% | -1%
COC(=O)c1c(NC(=O)COC(=O)Cn2cnc3ccccc32)sc(C)c1C | -4% | -18% | -18% | 1% | 25µM*
Cc1cc(N/N=C/c2ccc(F)cc2)nc(-n2nc(C)cc2C)n1 | 0.079µM* | 0.32µM* | -6% | 13% | nt
CN(C)c1ccc(C(=O)Nc2nnc(-c3ccc(Cl)cc3)o2)cc1 | 0.5µM* | 0.5µM* | -6% | -9% | ?
CCC1=C2CC[C@H]3C(=O)N(CC(=O)OC)C(=O)[C@H]3[C@H]2[C@@]2(Cc3ccccc3)C(=NCCOC)OC(=O)N2C1=O | 7% | 2% | nt | -3% | -10%
CC1=NN(c2ccccc2)C(=O)C1=Cc1ccccc1 | nt | nt | 4.7µM* | nt | nt
CCc1nnc(NC(=O)CSc2nnc(-c3ccccc3NC(=O)c3ccccc3)o2)s1 | 2.2µM* | 3.5µM* | -7% | -7% | -5%
Cc1ccc(N2C(=O)c3ccc(C(=O)N4CCN(c5cccc(C)c5C)CC4)cc3C2=O)cc1 | ? | 20µM* | 0% | 6% | -1%
CCN(C(=O)COC(=O)c1cc(C)n(-c2ccc(F)cc2)c1C)C1CCS(=O)(=O)C1 (stereo not drawn) | ? | 1% | -1% | 4% | ?
COc1cccc(C2=Nn3c(nnc3-c3ccccc3C)SC2)c1 | ? | 16µM* | nt | 63µM* | nt
O=C(c1ccc(NS(=O)(=O)c2ccc(Cl)cc2)cc1)N1CCOCC1 | 32% | -13% | 0% | 1% | nt
COCCN(Cc1ccc(C)cc1)C(=O)[C@H]1O[C@@H](n2cnc3c(N)ncnc32)[C@H](O)[C@@H]1O | nt | nt | -2% | nt | nt
COc1cc(NC(=O)CCN2CCN(c3ccccc3OC)CC2)cc(OC)c1 | nt | nt | 1% | nt | nt
Cc1nn(CCC(=O)NNC(=S)Nc2ccc(Cl)cc2)c(C)c1[N+](=O)[O-] | ? | -6% | ? | 3% | 22µM*
CC(=O)c1sc(NC(=O)c2ccc(Cl)cc2)nc1C | -2% | 20% | -5% | 10% | nt
O=C(O)CCCN1C(=O)/C(=C\c2ccc(-c3nc4ccccc4s3)o2)SC1=S | -3% | -4% | 11µM* | 50µM* | nt
COc1ccc(N2CC(C(=O)Nc3ccccc3C(=O)NCc3ccco3)CC2=O)cc1 (stereo not drawn) | -13% | 12% | -6% | 22% | -2%
COCCNC(=S)N/N=C(\C)c1ccc(Cl)c(Cl)c1 | 2.8µM* | 4.5µM* | -12% | 6% | -2%
O=C(CN1CCCCC1)N1N=C(c2cccs2)CC1c1cccs1 (stereo not drawn) | 16% | 1% | -4% | 11% | ?
Cc1ccc([C@@H]2CC=C(C(=O)O)[C@H](c3ccccc3)N2S(=O)(=O)c2ccc(C)cc2)cc1 | nt | nt | -4% | nt | nt
COc1ccc(OC)c(CN2C(=O)c3ccccc3C2c2nnnn2Cc2ccccc2)c1 (stereo not drawn) | nt | nt | -9% | nt | nt
O=Cc1ccc(-c2cccc(C(=O)O)c2)o1 | -6% | 6% | -22% | ? | 60%
CCCn1c(-c2ccc(F)cc2)nc2c(NC3CC4CCC(C3)N4C)nc(C)nc21 (stereo not drawn) | -23% | -8% | nt | 14% | ?
SMILES | RORg inh | Gal4-VP16 FLuc | PLK1 PBD inh | Sfp PPTase inh | ALDH1A1 block
CC(Sc1nc(N)c2c3c(sc2n1)CSC(C)(C)C3)C(=O)Nc1ccccc1 (stereo not drawn) | ? | -22% | 8.4µM* | -1% | 7%
COc1ccc(OCCCC(=O)Nc2ccc3c(c2)OCCO3)cc1 | -9% | -8% | -14% | -6% | 22µM*
Cn1ccnc1SCC(=O)NC1CCCCC1 | 0% | 2% | -4% | -12% | 0%
OC[C@@H]1OC(O)[C@H](O)[C@H](O)[C@H]1O (stereo partly drawn) | 14% | -14% | nt | ? | nt
CC(=O)Nc1ccc(Nc2c([N+](=O)[O-])c(=O)n(-c3ccccc3)c3ccccc23)cc1 | -7% | 2% | -2% | -10% | 10µM*
CCC(=O)Nc1ccc(-c2cc(-c3ccccc3)nc(-c3ccc(NC(=O)CC)cc3)n2)cc1 | 8.9µM* | 7.1µM* | -13% | 14% | ?
CC(C)C1=NN2C(=N)CC(=O)N=C2S1 | -24% | -1% | -2% | -3% | 0%
O=c1cc(N2CCN(c3ccc(F)cc3)CC2)[nH]c(=O)n1C1CCCCC1 | 28% | -4% | 3% | 6% | ?
CC12CCC=CC1C(c1ccc3ccccc3c1)N(Cc1ccccc1)C2=O (stereo not drawn) | ? | 3% | nt | -10% | nt
COc1ccc(NC(=O)/C(C#N)=C/c2ccc(Sc3nncn3C)c([N+](=O)[O-])c2)cc1 | -40% | 22µM* | ? | -18% | 11µM*
COc1cc(/C=C2\SC(=S)N(Nc3ccccc3)C2=O)cc(OC)c1OC | 20% | -3% | -8% | 1% | 7.1µM*
Cc1ccc(NC(=O)CN(C)CC(=O)Nc2sc3c(c2C(N)=O)CCC3)cc1 | 16µM* | ? | -9% | 8% | nt
CCC1(C)Cc2nc3[nH]c(=S)n(-c4ccccc4)c(=O)c3cc2CO1 (stereo not drawn) | 2.8µM* | ? | -9% | -27% | ?
CCC(CC)C(=O)c1c[nH]c(C(=O)NCCc2ccccn2)c1 | 30% | 2% | 27µM* | 9% | -10%
O=C(Nc1ncccc1O)c1ccc(S(=O)(=O)NCc2ccco2)cc1 | nt | nt | -1% | nt | nt
Fc1ccc(Oc2nc(-c3ccccn3)nc3ccccc23)cc1 | 0.71µM* | 2.5µM* | -13% | ? | 4%
CCOCCCNC(=S)NCCc1ccccc1 | 11µM* | 13µM* | -3% | 21% | -7%
CC(C)NC(=O)NC(=O)COC(=O)Cc1ccsc1 | -10% | -2% | -2% | 10% | 14µM*
Cc1ccc(S(=O)(=O)N2[C@@H](CO)CO[C@H]2CC(=O)c2cccs2)cc1 | nt | nt | -16% | nt | nt
COc1ccc(Oc2nc(-c3ccccn3)nc3ccccc23)cc1 | 0.4µM* | 2.5µM* | 1% | 40µM* | ?
O=C(CSc1n[nH]c(-c2ccco2)n1)Nc1ccccc1Cl | ? | 1% | -6% | 7% | nt
CC(=O)c1ccc(OC2C(O)COC2/C=C/c2ccc(Cl)cc2)cc1 (stereo not drawn) | 17%[10 µM] | 8%[10 µM] | nt | 4% | 4µM*!
